The record followed here is the supplement of paper PMC9794691.

SMILES strings stand for the structures.

Holding throughout (assay): area under confluence curve of osimertinib + compound combination regimen (DTP regrowth); compare to osimertinib-only DTP control AUC of the same experiment (AUC (confluence x time, arbitrary))
One assay deals with PC9. The essentials:
(§1)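 Two schedules were compared in EGFR-mutant NSCLC lines. In one, the EGFR inhibitor and a fixed-dose test compound were given together up to the persister stage (10–21 days), followed by drug-free medium. In the other, the inhibitor alone came first and the test compound second. Prism calculated the area under the IncuCyte confluence–time curve, taking the median of triplicates where these were available.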

A further assay concerns H1975. Summed up: as §1
Another assay concerns HCC2279. Summed up: as §1
A further assay deals with HCC2935. Summed up:
as §1

The subject of another assay is HCC4006. Summed up: as §1
Another assay has as its system HCC827. Summed up:
as §1

The next assay has as its system II-18. Summed up: as §1

Take `CN(C)C/C=C/C(=O)Nc1ccc(C(=O)Nc2cccc(Nc3ncc(Cl)c(-c4c[nH]c5ccccc45)n3)c2)cc1` + C=CC(=O)Nc1cc(Nc2nccc(-c3cn(C)c4ccccc34)n2)c(OC)cc1N(C)CCN(C)C [osimertinib]: the “area under confluence curve” value with PC9 (test compound dose 1000 nM, dosing schedule: sequential, osimertinib-only DTP control AUC in same experiment: 11414, DMSO control AUC in same experiment: 31219) is 12600; in the assay on PC9 (test compound dose 1000 nM, dosing schedule: upfront, osimertinib-only DTP control AUC in same experiment: 18848, DMSO control AUC in same experiment: 31219) it was 21300.
On to `O=C([C@@H](Cc1cccc(C(F)(F)F)c1)NS(=O)(=O)c1cc(F)c2c(c1)CCNC2)N1CCCC1` + C=CC(=O)Nc1cc(Nc2nccc(-c3cn(C)c4ccccc34)n2)c(OC)cc1N(C)CCN(C)C [osimertinib], for which the “area under confluence curve” value was 10000 in the assay with PC9 (test compound dose 1000 nM, dosing schedule: sequential, osimertinib-only DTP control AUC in same experiment: 10968, DMSO control AUC in same experiment: 21594) and 13600 in the assay on PC9 (test compound dose 1000 nM, dosing schedule: upfront, osimertinib-only DTP control AUC in same experiment: 17834, DMSO control AUC in same experiment: 21594).
As for `CN1CCN(CCOc2cc(OC3CCOCC3)c3c(Nc4c(Cl)ccc5c4OCO5)ncnc3c2)CC1` [Saracatinib] + C=CC(=O)Nc1cc(Nc2nccc(-c3cn(C)c4ccccc34)n2)c(OC)cc1N(C)CCN(C)C [osimertinib], the “area under confluence curve” value in the assay on PC9 (test compound dose 300 nM, dosing schedule: sequential, osimertinib-only DTP control AUC in same experiment: 9267, DMSO control AUC in same experiment: 19507) came out at 4570; with PC9 (test compound dose 300 nM, dosing schedule: sequential, osimertinib-only DTP control AUC in same experiment: 12589, DMSO control AUC in same experiment: 28243), 8930; with PC9 (test compound dose 300 nM, dosing schedule: upfront, osimertinib-only DTP control AUC in same experiment: 10534, DMSO control AUC in same experiment: 19507) it was 1600; with PC9 (test compound dose 300 nM, dosing schedule: upfront, osimertinib-only DTP control AUC in same experiment: 16088, DMSO control AUC in same experiment: 28243), 16200.
`CN1CCN(c2nc(C3=C(c4c[nH]c5ccccc45)C(=O)NC3=O)c3ccccc3n2)CC1` [Sotrastaurin] + C=CC(=O)Nc1cc(Nc2nccc(-c3cn(C)c4ccccc34)n2)c(OC)cc1N(C)CCN(C)C [osimertinib]: the “area under confluence curve” value came to 9060 with PC9 (test compound dose 1000 nM, dosing schedule: sequential, osimertinib-only DTP control AUC in same experiment: 10175, DMSO control AUC in same experiment: 27958) and 10800 in the assay on PC9 (test compound dose 1000 nM, dosing schedule: upfront, osimertinib-only DTP control AUC in same experiment: 16134, DMSO control AUC in same experiment: 27958).
As for `NC1(C(=O)N[C@@H](CCO)c2ccc(Cl)cc2)CCN(c2nc[nH]c3nccc2-3)CC1` [Capivasertib] + C=CC(=O)Nc1cc(Nc2nccc(-c3cn(C)c4ccccc34)n2)c(OC)cc1N(C)CCN(C)C [osimertinib], the “area under confluence curve” value in the assay with H1975 (test compound dose 300 nM, dosing schedule: sequential, osimertinib-only DTP control AUC in same experiment: 9919, DMSO control AUC in same experiment: 26010) amounted to 1840; in the assay on H1975 (test compound dose 300 nM, dosing schedule: upfront, osimertinib-only DTP control AUC in same experiment: 15327, DMSO control AUC in same experiment: 26010), 3990; in the assay with HCC2279 (test compound dose 300 nM, dosing schedule: sequential, osimertinib-only DTP control AUC in same experiment: 20224, DMSO control AUC in same experiment: 29252), 13700; in the assay with HCC2279 (test compound dose 300 nM, dosing schedule: upfront, osimertinib-only DTP control AUC in same experiment: 43517, DMSO control AUC in same experiment: 29252) it was 38900; in the assay on HCC2935 (test compound dose 300 nM, dosing schedule: sequential, osimertinib-only DTP control AUC in same experiment: 9121, DMSO control AUC in same experiment: 11459) it was 5940; in the assay with HCC2935 (test compound dose 300 nM, dosing schedule: upfront, osimertinib-only DTP control AUC in same experiment: 12748, DMSO control AUC in same experiment: 11459) it was 10300. The “area under confluence curve” value stood at 17000 with HCC4006 (test compound dose 300 nM, dosing schedule: sequential, osimertinib-only DTP control AUC in same experiment: 22375, DMSO control AUC in same experiment: 16794); 12500 in the assay with HCC4006 (test compound dose 300 nM, dosing schedule: upfront, osimertinib-only DTP control AUC in same experiment: 24440, DMSO control AUC in same experiment: 16794); 5490 in the assay with HCC827 (test compound dose 300 nM, dosing schedule: sequential, osimertinib-only DTP control AUC in same experiment: 8266, DMSO control AUC in same experiment: 27404); 9340 with HCC827 (test compound dose 300 nM, dosing schedule: upfront, osimertinib-only DTP control AUC in same experiment: 13929, DMSO control AUC in same experiment: 27404); 3590 in the assay with II-18 (test compound dose 300 nM, dosing schedule: sequential, osimertinib-only DTP control AUC in same experiment: 3520, DMSO control AUC in same experiment: 13556); 2040 in the assay on II-18 (test compound dose 300 nM, dosing schedule: upfront, osimertinib-only DTP control AUC in same experiment: 6532, DMSO control AUC in same experiment: 13556). Further, the “area under confluence curve” value with PC9 (test compound dose 300 nM, dosing schedule: sequential, osimertinib-only DTP control AUC in same experiment: 3562, DMSO control AUC in same experiment: 31840) came to 1390; in the assay with PC9 (test compound dose 300 nM, dosing schedule: sequential, osimertinib-only DTP control AUC in same experiment: 10725, DMSO control AUC in same experiment: 30578), 2030; in the assay on PC9 (test compound dose 300 nM, dosing schedule: sequential, osimertinib-only DTP control AUC in same experiment: 12535, DMSO control AUC in same experiment: 43316), 2150; with PC9 (test compound dose 300 nM, dosing schedule: upfront, osimertinib-only DTP control AUC in same experiment: 10245, DMSO control AUC in same experiment: 30578), 9240; with PC9 (test compound dose 300 nM, dosing schedule: upfront, osimertinib-only DTP control AUC in same experiment: 15354, DMSO control AUC in same experiment: 43316), 14600; with PC9 (test compound dose 300 nM, dosing schedule: upfront, osimertinib-only DTP control AUC in same experiment: 19015, DMSO control AUC in same experiment: 31840), 13200.
Regarding `CCn1cc(-c2cccc(C(F)(F)F)c2)c2sc(C(=N)NC3CCS(=O)(=O)CC3)cc2c1=O` + C=CC(=O)Nc1cc(Nc2nccc(-c3cn(C)c4ccccc34)n2)c(OC)cc1N(C)CCN(C)C [osimertinib], the “area under confluence curve” value turned out to be 4010 in the assay on PC9 (test compound dose 1000 nM, dosing schedule: sequential, osimertinib-only DTP control AUC in same experiment: 4730, DMSO control AUC in same experiment: 72888) and 6420 in the assay with PC9 (test compound dose 1000 nM, dosing schedule: upfront, osimertinib-only DTP control AUC in same experiment: 8775, DMSO control AUC in same experiment: 72888).
Regarding `COc1nn(C)cc1Nc1nccc(-c2c[nH]c3c(NC(=O)[C@@H](C)N4CCN(C)CC4)cccc23)n1` + C=CC(=O)Nc1cc(Nc2nccc(-c3cn(C)c4ccccc34)n2)c(OC)cc1N(C)CCN(C)C [osimertinib], the “area under confluence curve” value is 19800 in the assay on H1975 (test compound dose 1000 nM, dosing schedule: sequential, osimertinib-only DTP control AUC in same experiment: 22968, DMSO control AUC in same experiment: 15857); 18200 with H1975 (test compound dose 1000 nM, dosing schedule: upfront, osimertinib-only DTP control AUC in same experiment: 27164, DMSO control AUC in same experiment: 15857); 23400 with HCC2279 (test compound dose 1000 nM, dosing schedule: sequential, osimertinib-only DTP control AUC in same experiment: 26096, DMSO control AUC in same experiment: 14404); 31200 with HCC2279 (test compound dose 1000 nM, dosing schedule: upfront, osimertinib-only DTP control AUC in same experiment: 33120, DMSO control AUC in same experiment: 14404); 20700 in the assay on HCC2935 (test compound dose 1000 nM, dosing schedule: sequential, osimertinib-only DTP control AUC in same experiment: 22314, DMSO control AUC in same experiment: 19215); 31500 with HCC2935 (test compound dose 1000 nM, dosing schedule: upfront, osimertinib-only DTP control AUC in same experiment: 29846, DMSO control AUC in same experiment: 19215). Also, the “area under confluence curve” value with HCC4006 (test compound dose 1000 nM, dosing schedule: sequential, osimertinib-only DTP control AUC in same experiment: 12791, DMSO control AUC in same experiment: 18415) was found to be 12900; in the assay with HCC4006 (test compound dose 1000 nM, dosing schedule: upfront, osimertinib-only DTP control AUC in same experiment: 17269, DMSO control AUC in same experiment: 18415), 18700; in the assay on HCC827 (test compound dose 1000 nM, dosing schedule: sequential, osimertinib-only DTP control AUC in same experiment: 15330, DMSO control AUC in same experiment: 21320), 10400; with HCC827 (test compound dose 1000 nM, dosing schedule: upfront, osimertinib-only DTP control AUC in same experiment: 20798, DMSO control AUC in same experiment: 21320), 15000; in the assay on II-18 (test compound dose 1000 nM, dosing schedule: sequential, osimertinib-only DTP control AUC in same experiment: 8624, DMSO control AUC in same experiment: 11834) it was 1310; with II-18 (test compound dose 1000 nM, dosing schedule: upfront, osimertinib-only DTP control AUC in same experiment: 10856, DMSO control AUC in same experiment: 11834), 1640.
